The structures appear in SMILES notation. Screen size: about 39,000 compounds; about 3,300 (8.5%) were called active. This is one part of a sample in which actives are shown more often than they occur.

Here are results for 39 molecules from the antibiotic and cytotoxicity screens of Wong et al. (2023).

The test system of the experiment is HepG2. The experiment can be described thus: cytotoxicity call (relative viability < 0.9). The following applies: 10 µM.
Regarding `CSc1cccc(NC(=O)/C=C/c2ccc(C(C)C)cc2)c1`, the cytotoxicity call is “inactive”.
The entry for `Cc1ccc(S[C@]2(C(=O)NC(C)C)CC(=O)N(Cc3cc(C(F)(F)F)cc(C(F)(F)F)c3)[C@@H]2c2ccc(CO)cc2)cc1` is “inactive”; for `COc1ccc(NC(=O)Nc2ccc3c(c2)C(=O)N([C@H](C)CO)C[C@@H](C)[C@H](CN(C)C(=O)Nc2ccc4c(c2)OCO4)OCCCC[C@@H](C)O3)cc1` it is “inactive”.
The value for `CCCNC(=O)N1C[C@]2(CCN(CC2)S(=O)(=O)c2ccccc2)c2c(n(c3cc(ccc23)OC)C)[C@H]1CO` was “inactive”.
The value for `O=C(C[C@@H]1C[C@H]2c3cc(NC(=O)Nc4ccccc4F)ccc3O[C@H]2[C@@H](CO)O1)NCc1ccc(Oc2ccccc2)cc1` was “inactive”; that for `C[C@H]1COC(=O)[C@@H](Cc2ccc(F)cc2)CCC=CC[C@@H](CC(=O)N[C@@H](CO)Cc2ccccc2)C(=O)N1` was “inactive”; that for `CO[C@H]1CN(C)C(=O)c2cc(NS(=O)(=O)CC(F)(F)F)ccc2OC[C@H](C)N(Cc2ccccn2)C[C@@H]1C` was “inactive”.
Take `CC(CCC(=O)NCC(=O)O)C1CCC2C3C(O)CC4CC(O)CCC4(C)C3CC(O)C12C` (centres undefined): the cytotoxicity call was “inactive”.
With `C[C@@H]1CCCCO[C@H](CN(C)S(C)(=O)=O)[C@H](C)CN([C@@H](C)CO)C(=O)c2cc(NS(C)(=O)=O)ccc2O1`, the cytotoxicity call was “inactive”.
The entry for `C[C@@H]1CN([C@H](C)CO)C(=O)c2cc(N(C)C)ccc2O[C@@H](C)CCCCO[C@@H]1CN(C)C(=O)Nc1ccc(C(F)(F)F)cc1` is “inactive”.
As for `C[C@@H]1CN([C@@H](C)CO)S(=O)(=O)c2ccc(C#Cc3ccc(F)cc3)cc2O[C@@H]1CN(C)S(=O)(=O)c1ccc(F)cc1`, the cytotoxicity call is “inactive”.
The entry for `C[C@@H]1CN([C@H](C)CO)C(=O)c2cc(NC(=O)C3CCCCC3)ccc2O[C@@H](C)CCCCO[C@H]1CN(C)Cc1ccc(Cl)c(Cl)c1` is “active”.
As for `CN1C2CCC1CC(OC(=O)c1c[nH]c3ccccc13)C2.Cl` (centres undefined), the cytotoxicity call is “inactive”.
The entry for `Cc1noc(C)c1NC(=O)Nc1ccc2c(c1)CC(=O)N([C@H](C)CO)C[C@@H](C)[C@@H](CN(C)Cc1ccc(-c3ccccc3)cc1)O2` is “inactive”; for `C[C@H]1CN([C@@H](C)CO)C(=O)c2cccc(NC(=O)c3ccc(-c4nccs4)cc3)c2O[C@@H]1CN(C)Cc1ccc2c(c1)OCO2` it is “inactive”; for `C[C@](N)(Cc1ccc(O)c(O)c1)C(=O)O` it is “active”.
Regarding `O=C(C[C@H]1CC[C@H]2[C@@H](COC[C@@H](O)CN2S(=O)(=O)c2ccc(F)cc2)O1)N[C@@H]1CCN(Cc2ccccc2)C1`, the cytotoxicity call was “inactive”.
Consider `C[C@@H]1CN([C@H](C)CO)C(=O)c2cc(NC(=O)Nc3ccc4c(c3)OCO4)ccc2O[C@@H](C)CCCCO[C@H]1CN(C)Cc1ccc2c(c1)OCO2`, for which the cytotoxicity call is “inactive”.
The value for `C[C@@H]1CCCCO[C@H](CN(C)Cc2ccc(C(F)(F)F)cc2)[C@@H](C)CN([C@@H](C)CO)C(=O)c2cc(NC(=O)Cc3ccccc3)ccc2O1` was “inactive”.
The value for `C[C@@H]1CN([C@@H](C)CO)C(=O)Cc2cc(NC(=O)Cn3cnnn3)ccc2O[C@@H]1CN(C)S(=O)(=O)c1cn(C)cn1` was “inactive”; that for `C/C=C/c1cnc2c(c1)C(=O)N([C@@H](C)CO)C[C@H](C)[C@@H](CN(C)S(=O)(=O)c1ccc(OC)cc1)O2` was “inactive”; that for `C[C@H]1CCCCO[C@H](CN(C)Cc2ccccc2)[C@@H](C)CN([C@@H](C)CO)C(=O)c2cc(NC(=O)c3ccncc3)ccc2O1` was “inactive”.
The entry for `CC(C)NC(=O)Nc1ccc2c(c1)C(=O)N([C@@H](C)CO)C[C@H](C)[C@H](CN(C)Cc1ccc(C(F)(F)F)cc1)OCCCC[C@@H](C)O2` is “active”; for `Cl.OC(CCN1CCCC1)(c1ccccc1)C1CCCCC1` (centres undefined) it is “active”; for `COCC#Cc1cnc2c(c1)C(=O)N([C@H](C)CO)C[C@@H](C)[C@@H](CN(C)S(=O)(=O)c1ccccc1)O2` it is “inactive”.
For the molecule `C[C@@H]1CCCCO[C@@H](CN(C)S(C)(=O)=O)[C@H](C)CN([C@H](C)CO)C(=O)c2cc(N(C)C)ccc2O1`, the cytotoxicity call is “inactive”.
The entry for `COc1ccc([Si](C)(C)[C@H]2[C@H](CCO)O[C@@]3(C(=O)N(Cc4cccc(N(C=O)c5ccccc5)c4)c4ccccc43)[C@@H]2C)cc1` is “active”; for `CC(=O)OCCc1nc(C(=O)NCc2ccc3c(c2)OCO3)cc2c1[C@@H](CCO)N([S@](=O)C(C)(C)C)C2` it is “inactive”; for `COc1ccc(S(=O)(=O)Nc2ccc3c(c2)CC(=O)N([C@H](C)CO)C[C@H](C)[C@H](CN(C)S(=O)(=O)c2cn(C)cn2)O3)cc1` it is “inactive”.
The entry for `C=CCC[C@H](Cc1ccc(F)cc1)C(=O)OC[C@@H](NC(=O)[C@@H](CC=C)CC(=O)N[C@@H](CO)Cc1ccccc1)C(C)(C)C` is “active”.
The value for `Cc1ccc(S(=O)(=O)Nc2ccc3c(c2)C(=O)N([C@@H](C)CO)C[C@H](C)[C@@H](CN(C)C(=O)NC2CCCCC2)OCCCC[C@@H](C)O3)cc1` was “inactive”; that for `C[C@@H]1CN([C@@H](C)CO)C(=O)c2cc(NC(=O)Nc3ccc(C(F)(F)F)cc3)ccc2O[C@@H](C)CCCCO[C@@H]1CN(C)Cc1ccc2c(c1)OCO2` was “inactive”.
Turning to `C[C@H](CO)N1C[C@H](C)[C@@H](CN(C)C(=O)Nc2ccc(F)cc2)Oc2ccc(NS(C)(=O)=O)cc2CC1=O`, the cytotoxicity call is “inactive”.
The value for `O=C(C1=C[C@@H](c2coc3ccccc3c2=O)C[C@@H](OCCCCO)O1)N1CCN(Cc2ccc3c(c2)OCO3)CC1` was “inactive”; that for `C[C@@H]1CCCCO[C@@H](CN(C)C(=O)Cc2ccccc2)[C@H](C)CN([C@H](C)CO)C(=O)c2cc(NC(=O)Nc3ccc(F)cc3)ccc2O1` was “active”.
The entry for `Cc1noc(C)c1NC(=O)Nc1ccc2c(c1)C(=O)N([C@@H](C)CO)C[C@H](C)[C@@H](CN(C)C(=O)Nc1ccc(F)cc1)OCCCC[C@@H](C)O2` is “inactive”.
The entry for `COCC(=O)N1C[C@H](C)[C@H](OC)CN(C)C(=O)c2ccc(NC(=O)Nc3ccccc3)cc2OC[C@@H]1C` is “inactive”; for `C[C@@H]1CN([C@@H](C)CO)C(=O)c2cc(NC(=O)C3CC3)ccc2O[C@@H]1CN(C)C(=O)Nc1ccc2c(c1)OCO2` it is “inactive”; for `COc1ccc(NC(=O)N(C)C[C@@H]2OCCCC[C@@H](C)Oc3ccc(NC(=O)Nc4ccc5c(c4)OCO5)cc3C(=O)N([C@H](C)CO)C[C@H]2C)cc1` it is “inactive”.
